The structures appear in SMILES notation. Hit rate of the full screen: of about 39,000 compounds, about 3,300 (8.5%) were called active. For the sample, actives were picked, then their nearest neighbours and some compounds at random.

This assay deals with HepG2. Kind of assay: cytotoxicity call (relative viability < 0.9). To be noted: 10 µM.
For the molecule `COc1ccc(CN(C)C[C@@H]2OCCCC[C@@H](C)Oc3ccc(NC(=O)Nc4ccc(OC)cc4)cc3C(=O)N([C@H](C)CO)C[C@@H]2C)cc1`, the cytotoxicity call is “inactive”.
As for `C[C@H]1CN([C@@H](C)CO)S(=O)(=O)c2ccc(-c3cccc(F)c3)cc2O[C@H]1CN(C)S(C)(=O)=O`, the entry is “inactive”.
Then `Cc1c[nH]c2ccccc12`, with “inactive”; and `[O-][NH2+][O-]`, with “inactive”; and `C[C@H](CO)N1C[C@H](C)[C@H](CN(C)C(=O)Nc2ccc(C(F)(F)F)cc2)Oc2ncc(-c3ccc(C#N)cc3)cc2C1=O`, with “inactive”.
As for `CN(C)C(=O)CN1CCC2(CC1)CN(CCn1cccn1)C(=O)CO2`, the entry is “inactive”; as for `CN(C)CCCNC(=O)C[C@@H]1CC[C@H]2[C@@H](COC[C@@H](O)CN2S(=O)(=O)c2ccc(F)cc2)O1`, “inactive”.
Regarding `C#CCOC(=O)[C@@H]1[C@@H](C(=O)O)[C@@H]2C=C[C@@H]1C2`, the cytotoxicity call was “inactive”.
For the molecule `C[C@@H]1CN([C@@H](C)CO)C(=O)c2cccc(NC(=O)c3cnccn3)c2O[C@@H]1CN(C)S(=O)(=O)c1cccs1`, the cytotoxicity call was “inactive”.
As for `CC(C)CNc1nc(=O)cn[nH]1`, the entry is “active”.
For the molecule `C[C@@H]1CN([C@@H](C)CO)C(=O)Cc2cc(NC(=O)Nc3ccccc3)ccc2O[C@@H]1CN(C)Cc1ccc(Cl)c(Cl)c1`, the cytotoxicity call was “active”.
Then `C[C@@H]1CN([C@H](C)CO)C(=O)c2cccc(NC(=O)c3cnccn3)c2O[C@@H]1CN(C)C(=O)NC1CCCCC1`, with “inactive”; and `C[C@H](CO)N1C[C@H](C)[C@H](CN(C)S(=O)(=O)c2ccc(F)cc2)Oc2ccc(NC(=O)Cn3cnnn3)cc2C1=O`, with “inactive”; and `COc1ccc(NC(=O)Nc2ccc3c(c2)C(=O)N([C@H](C)CO)C[C@H](C)[C@H](CN(C)Cc2ccc(Cl)c(Cl)c2)O3)cc1`, with “active”.
Then `Cn1nnc(NCc2ccccc2)n1`, with “inactive”.
As for `Cc1noc(C)c1S(=O)(=O)Nc1ccc2c(c1)C(=O)N([C@H](C)CO)C[C@H](C)[C@H](CN(C)C)OCCCC[C@H](C)O2`, the entry is “inactive”.
Turning to `C[C@@H]1CN([C@H](C)CO)C(=O)Cc2cc(NC(=O)Nc3ccc4c(c3)OCO4)ccc2O[C@H]1CN(C)Cc1ccc(Cl)c(Cl)c1`, the cytotoxicity call is “inactive”.
Then `COc1cccc(NC(=O)N2C[C@@H](O)COC[C@H]3O[C@@H](CC(=O)NCc4ccccc4F)CC[C@@H]32)c1`, with “inactive”; and `COc1ccc2c3c([nH]c2c1)[C@H](CO)N(Cc1ccc(cc1)Cl)C[C@]13CCN(CC1)Cc1nccs1`, with “inactive”; and `C[C@H](CO)N1C[C@H](C)[C@@H](CN(C)Cc2ccc(-c3ccccc3)cc2)Oc2ccc(NC(=O)CCC(F)(F)F)cc2C1=O`, with “inactive”.
`C[C@H]1CN([C@@H](C)CO)C(=O)c2cccc(NS(=O)(=O)c3cn(C)cn3)c2O[C@@H]1CN(C)S(=O)(=O)c1ccc(Cl)cc1`: the cytotoxicity call was “inactive”.
Then `COc1ccccc1NC(=O)N(C)C[C@H]1Oc2ncc(C#CC(C)C)cc2C(=O)N([C@H](C)CO)C[C@H]1C`, with “inactive”.
As for `C[C@H]1CN([C@@H](C)CO)C(=O)Cc2cc(NS(C)(=O)=O)ccc2O[C@H]1CN(C)C(=O)Nc1ccccc1`, the entry is “inactive”; as for `NCCN1CCOCC1`, “inactive”.
Consider `C[C@H](CO)N1C[C@H](C)[C@@H](CN(C)S(=O)(=O)c2cn(C)cn2)Oc2ccc(NC(=O)C3CC3)cc2CC1=O`, for which the cytotoxicity call is “inactive”.
Consider `C[C@@H]1CCCCO[C@@H](CN(C)S(=O)(=O)c2ccc(F)cc2)[C@@H](C)CN([C@@H](C)CO)C(=O)c2cc(NC(=O)c3ccccc3)ccc2O1`, for which the cytotoxicity call is “inactive”.
Then `Cc1cccnc1[C@@H](NC(=O)C1CCN(CCOc2ccc(Cl)cc2Cl)CC1)c1ccc(Cl)cc1`, with “inactive”; and `C[C@H](CO)N1C[C@H](C)[C@@H](CN(C)Cc2ccc3c(c2)OCO3)OCCCC[C@H](C)Oc2ccc(NC(=O)CCC(F)(F)F)cc2C1=O`, with “inactive”.
`C[C@@H]1CN([C@H](C)CO)C(=O)Cc2cc(NC(=O)Nc3ccc(C(F)(F)F)cc3)ccc2O[C@H]1CN(C)C(=O)Nc1ccc(F)cc1`: the cytotoxicity call is “inactive”.
For `Cc1cccc(NC(=O)Nc2ccc3c(c2)C(=O)N(C)[C@@H]2CC[C@H](CC(=O)NCc4ccccc4Cl)O[C@H]2CO3)c1`, the cytotoxicity call was “inactive”.
As for `CN1C(=O)c2cc(NC(=O)Cc3cccs3)ccc2OC[C@H]2O[C@H](CC(=O)NCc3ccc(-c4ccccc4)cc3)CC[C@@H]21`, the entry is “inactive”.
Then `COc1ccc(S(=O)(=O)N(C)C[C@@H]2Oc3ccc(NS(=O)(=O)c4ccc(F)cc4)cc3C(=O)N([C@H](C)CO)C[C@@H]2C)cc1`, with “inactive”.
As for `Cc1cc(C(=O)Nc2cccc3c2O[C@H](CN(C)Cc2ccc4c(c2)OCO4)[C@@H](C)CN([C@H](C)CO)C3=O)n(C)n1`, the entry is “inactive”; as for `C[C@@H]1CN([C@H](C)CO)C(=O)Cc2cc(NC(=O)C3CCCCC3)ccc2O[C@@H]1CN(C)Cc1ccc(-c2ccccc2)cc1`, “active”; as for `COc1ccc(NC(=O)N(C)C[C@H]2Oc3ccc(NC(=O)Nc4ccc(C(F)(F)F)cc4)cc3C(=O)N([C@H](C)CO)C[C@@H]2C)cc1`, “inactive”.
Turning to `O=C(NCCCN1CCOCC1)[C@H]1[C@H](CO)[C@H]2Cn3c(cccc3=O)[C@@H]1N2C(=O)C1CCCC1`, the cytotoxicity call is “inactive”.
Then `COc1ccc(S(=O)(=O)Nc2ccc3c(c2)C(=O)N([C@@H](C)CO)C[C@@H](C)[C@@H](CN(C)C(=O)Nc2cccc4ccccc24)O3)cc1`, with “inactive”; and `CC(=O)Nc1ccc(C(=O)NN)cc1`, with “inactive”.
